This is a sample that favours compounds with a hit; in the whole collection about 5.2% have one here.
SKN-1 inh – blocks SKN-1 activity in C. elegans; C. elegans VP596 Pgst-4::GFP/RFP ratio, acrylamide-induced, 24 h; AID 624304; inhibition, % at 21.8 µM; hit rate 0.49% among 360,000;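 active = interference check ratio from 0.5 to 1.5 plus GFP to RFP signal ratio inhibition reaching or exceeding a fixed threshold, cut at about 30% in these data, passing the limit was not always enough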
NR3A LBD binder – modulates the human NR3A ligand-binding domain | hit rate 2.5% among 340,000 | Tm shift relative to glycine control, % at 25 µM | NR3A LBD differential scanning fluorimetry, Tm shift; 0% = protein alone, 100% = glycine-bound protein;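 active = melting temperature shift of at least 10% of the positive control shift, at one fixed dose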
SMARCA2 act – increases SMARCA2 function in MMTV reporter cells | MG213 cells, MMTV-luciferase reporter, dexamethasone, overnight | activation, % at 9.1 µM | hit rate 1% among 370,000 | AID 652017; in the data active = activation above about 7.8%;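 also: 0% = vehicle wells and 100% = reference activator wells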
Vif imaging – HIV Vif inhibition | inhibition, % at 7.49 µM | AID 602346 | hit rate 0.35% among 340,000 | HEK293T cells, Vif self-association by quenched fluorescence, imaging, 24 h; in the data active = inhibition above about 50%, passing the limit was not always enough; inconclusive = no clear call, values can overlap the other calls; inactive = below about 31%
esBAF inh – inhibitors of esBAF chromatin remodeling in mouse ES cells | Bmi1-luciferase knock-in reporter, 24 h; 100% = twice the neutral-well signal | reporter increase, % at 12.5 µM | hit rate 2% among 350,000 | AID 602393; in the data active = activation above about 40%; inconclusive = no clear call, values can overlap the other calls;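 also: 0% = median of the plate's neutral control wells and 100% = double that signal; a rise in the Bmi1 reporter signal indicates esBAF inhibition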
NadD block – inhibitors of Staphylococcus aureus NadD; purified NadD enzyme, colorimetric absorbance read-out; inhibition, % at 20 µM; hit rate 0.78% among 360,000; in the data active = inhibition above about 26%
Active calls of the source: *; ? = inconclusive; / = no result shown.

SMILES | SKN-1 inh | NR3A LBD binder | SMARCA2 act | Vif imaging | esBAF inh | NadD block
CC(=O)NC(=S)Nc1ccccc1F | 1 | 0 | 0 | 58* | -4 | -4
C[C@H]1CN([C@@H](C)CO)C(=O)c2cc(NC(=O)C3CC3)ccc2O[C@H]1CN(C)Cc1ccc(-c2ccccc2)cc1 | / | / | / | / | 0 | /
CCOC(=O)c1nn(-c2ccc(Br)cc2)cc1C(=O)c1cccc2ccccc12 | 5 | 1 | 2 | -8 | 78* | -2
COc1ccc(-c2cc(C(=O)NN)[nH]n2)cc1 | 0 | 2 | 5 | / | / | 3
O=C(CNc1ccc2ccccc2c1)N/N=C/c1ccc(OC(=O)/C=C/c2ccco2)cc1 | 2 | 21* | -1 | -2 | / | 25
CCOC(=O)c1c(C)c(C(=O)NCCOC)c(C)n1CC | 3 | -1 | 1 | 26 | 1 | -3
CCOC(=O)C(=O)Nc1nnc(CCc2ccccc2)s1 | 16 | -1 | 7.8* | 15 | -10 | 2
CCn1c(-c2ccc(N)cc2)nc2ccccc21 | 11 | -1 | 1 | 15 | 22 | 3
Fc1cnc(N2CCc3ccccc32)nc1N1CCc2ccccc21 | 0 | 0 | 1 | -14 | 47* | 7
CCN(CC)C(=O)c1c[nH]c2ccc(S(=O)(=O)Nc3cc(C)cc(C)c3)cc2c1=O | 15 | 1 | -3 | 0 | 10 | 4
O=C(C[C@@H]1CC[C@H]2[C@@H](COC[C@H](O)CN2C(=O)c2ccncc2)O1)NCc1ccc(-c2ccccc2)cc1 | / | / | / | / | -1 | /
CCC(=O)N(C)C[C@H]1Oc2ncc(-c3ccc(F)cc3)cc2C(=O)N([C@@H](C)CO)C[C@H]1C | / | / | / | / | -3 | /
CN1C(=O)C2(N=c3ccccc3=N2)c2ccccc21 | -23 | -1 | / | -7 | 41* | -1
CCCCC(CC)CN=C(N)NC(N)=NCCCCCCN=C(N)NC(N)=NCC(CC)CCCC (stereo not given) | 38* | 3 | / | -8 | -72 | 15
COc1ccc(OCCN2CCC(C(=O)NC(c3ccccn3)c3ccccc3OC)CC2)cc1 (stereo not given) | -5 | / | 0 | 51* | -9 | -2
Cc1cc(-c2n[nH]c(=S)n2-c2ccccc2)nn1C | 4 | -4 | 7.9* | 1 | / | -14
Cc1noc(C)c1S(=O)(=O)Nc1ccc2c(c1)C(=O)N([C@@H](C)CO)C[C@H](C)[C@H](CN(C)C(=O)c1ccccc1)OCCCC[C@H](C)O2 | / | / | / | / | 2 | /
Cc1cc(SCc2cccc([N+](=O)[O-])c2)nc(=O)[nH]1 | 16 | 4 | 2 | -1 | -3 | -4
COc1cccc(NC(=O)c2cccc(Cl)c2)c1 | 4 | 28* | 7 | -3 | 71* | -5
CCCNC(=O)C[C@@H]1C[C@H]2c3cc(NS(=O)(=O)c4ccc(OC)cc4)ccc3O[C@H]2[C@@H](CO)O1 | / | / | / | / | 3 | /
CN1c2ccc(-c3cccc(C#N)c3)cc2[C@@H]2[C@@H](CCN2C(=O)CC2CC2)[C@@H]1CO | / | / | / | / | 1 | /
NC(=O)c1c(NC(=O)C2COc3ccccc3O2)sc2c1CCN(Cc1ccccc1)C2 (stereo not given) | -6 | 2 | -1 | 110* | 9 | 0
FC(F)(F)c1cccc(-c2cc3nc(NCCCn4ccnc4)ccn3n2)c1 | 16 | / | 1 | / | 28 | 9
CC(C)CC#Cc1cnc2c(c1)C(=O)N([C@H](C)CO)C[C@@H](C)[C@H](CN(C)S(=O)(=O)c1cccs1)O2 | / | / | / | / | 1 | /
CO[C@@H]1CN(C)C(=O)c2ccc(NC(C)=O)cc2OC[C@H](C)N(C(=O)Cc2ccccn2)C[C@H]1C | / | / | / | / | -2 | /
SMILES | SKN-1 inh | NR3A LBD binder | SMARCA2 act | Vif imaging | esBAF inh | NadD block
Cc1ccc(S(=O)(=O)N2CCN(C(=O)CCCOc3ccc(Cl)cc3C)CC2)cc1 | 10 | 1 | -4 | 21 | 0 | -6
Cc1c(-c2ccccc2)nnn1-c1ccc(F)cc1F | 24 | -3 | 2 | 9 | 51* | -11
Cc1cc(/C=N/n2c(COc3ccccc3C)nc3ccccc3c2=O)c(O)c([N+](=O)[O-])c1 | -3 | 9 | 1 | -1 | / | 19
Cc1ccc(S(=O)(=O)c2cc3c(=O)n4cccc(C)c4nc3n(Cc3ccncc3)c2=N)cc1 | -18 | 11* | / | 14 | 10 | 7
O=C(Nc1ccc(Cl)cc1)NC1CCCCNC1=O (stereo not given) | 36* | -1 | 0 | 1 | / | 7
C[C@H](O)C#Cc1cnc2c(c1)C(=O)N([C@@H](C)CO)C[C@H](C)[C@H](CN(C)C(=O)Cc1ccccn1)O2 | / | / | / | / | 3 | /
CC(=O)Nc1ccc(NC(=O)COC(=O)c2cc([N+](=O)[O-])ccc2N2CCOCC2)cc1 | 7 | 23* | -1 | / | -12 | -2
Cc1c(C(=O)N/N=C/c2ccc(N(C)C)cc2)[nH]c2ccc(Cl)cc12 | 3 | 27* | -2 | / | / | 17
CCCc1cn(CC[C@H]2CC[C@@H](NS(=O)(=O)c3ccc(-c4ccccc4)cc3)[C@@H](CO)O2)nn1 | / | / | / | / | -9 | /
Cc1cccnc1Nc1nc(-c2ccccn2)cs1 | 4 | -7 | 5 | -12 | -17 | -2
CCc1cccc(NC(=O)CCNS(=O)(=O)c2cc(Br)cnc2N)c1 | 12 | 13* | -1 | 0 | 0 | 3
NS(=O)(=O)c1ccc(Nc2nc(-c3ccc(F)cc3)cs2)cc1 | 9 | 25* | -2 | 2 | / | -5
COc1ccc(-c2cn(Cc3ccc(C)cc3)nn2)cc1 | -9 | -3 | 7 | 0 | 79* | 1
COc1cccc(NC(=O)N2CC[C@@H]3[C@@H](CO)N(C)c4ccc(-c5ccccc5)cc4[C@@H]32)c1 | / | / | / | / | -4 | /
CC12CCC(=O)C=C1CCC1C2C(O)CC2(C)C1CCC2(O)C(=O)CO (stereo not given) | 5 | 0 | -7 | 50* | -3 | -4
Cc1ccc2[nH]c3c(c2c1)CC/C(=C/c1ccccc1)C3=O | 1 | -1 | 3 | 3 | 91* | -1
Cc1ccc(CSc2ccc(-c3ccco3)nn2)cc1 | 8 | 0 | 2 | -8 | ? | 2
CN(C)CCN=Cc1c(O)n(-c2ccc(S(=O)(=O)N3CCOCC3)cc2)c(=O)c2ccccc12 | 3 | 14* | -1 | -1 | / | -2
COc1ccccc1Nc1nc(-c2cccc(N3C(=O)c4ccccc4C3=O)c2)cs1 | -14 | 15* | -3 | 32 | / | 4
Cc1cc(O)c2c(c1O)C(=O)[C@]13C(=C2O)C(=O)[C@@H]2[C@@H](O)[C@H]1[C@@H]1[C@H](O)[C@H]3C(=O)C3=C(O)c4c(O)cc(C)c(O)c4C(=O)[C@]312 | 15 | -3 | / | -19 | -41 | 32*
Cc1ccc(/C=N/NC(=O)c2nnn(-c3nonc3N)c2CSc2ccc(Cl)cc2)cc1 | 6 | 26* | 1 | 6 | -3 | 17
CCCS(=O)(=O)Nc1cccc(-c2cn3c(n2)SCC3)c1 | 11 | 1 | 3 | 2 | 1 | 7
O=C(C[C@H]1CC[C@H](NS(=O)(=O)c2cccc(F)c2)[C@@H](CO)O1)NCc1ccc2c(c1)OCO2 | / | / | / | / | 3 | /
O=C(NNC(=O)c1ccccc1OCc1ccc(F)cc1)c1ccccc1O | 5 | 23* | -2 | -10 | 31 | -6
CO[C@@H]1CN(C)C(=O)c2cc(NS(=O)(=O)c3ccc(-c4ccccc4)cc3)ccc2OC[C@H](C)NC[C@H]1C | / | / | / | / | -4 | /
COc1ccc(S(=O)(=O)N(C)C[C@H]2Oc3ccc(NC(=O)Nc4ccccc4)cc3CC(=O)N([C@@H](C)CO)C[C@@H]2C)cc1 | / | / | / | / | 1 | /
N#Cc1cc2cc3c(cc2nc1SCC(=O)N1CCOCC1)OCO3 | 23 | -1 | 3 | 9 | 52* | -2
COC(=O)c1cc(S(=O)(=O)n2nc(C)cc2C)c(Cl)cc1Cl | / | 1 | / | / | / | /

High-throughput results deposited in PubChem BioAssay by several laboratories.
